# Screening data (PubChem BioAssay)
# GPR151 activ: activates the human receptor GPR151; Q8TDV0; PathHunter beta-arrestin GPR151 cells, luminescence; activation, % at 11.2 µM; 650,000 tested, 1% active; AID 1508602; in the data active = activation above about 4.9%;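 also: 0% = median of compound wells and 100% = cells with positive control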
# FBW7 act: activators of human E3 ligase FBW7; AlphaScreen FBW7–phospho-cyclin E peptide binding, activator screen; normalized activity (activation), % at 26.1 µM; 650,000 tested, 0.13% active; AID 1259310; in the data active = normalized activity above about 1.9%;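 also: purified mutant Fbw7 with reduced substrate affinity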
# Target sequence (Q969H0 whole entry, looked up): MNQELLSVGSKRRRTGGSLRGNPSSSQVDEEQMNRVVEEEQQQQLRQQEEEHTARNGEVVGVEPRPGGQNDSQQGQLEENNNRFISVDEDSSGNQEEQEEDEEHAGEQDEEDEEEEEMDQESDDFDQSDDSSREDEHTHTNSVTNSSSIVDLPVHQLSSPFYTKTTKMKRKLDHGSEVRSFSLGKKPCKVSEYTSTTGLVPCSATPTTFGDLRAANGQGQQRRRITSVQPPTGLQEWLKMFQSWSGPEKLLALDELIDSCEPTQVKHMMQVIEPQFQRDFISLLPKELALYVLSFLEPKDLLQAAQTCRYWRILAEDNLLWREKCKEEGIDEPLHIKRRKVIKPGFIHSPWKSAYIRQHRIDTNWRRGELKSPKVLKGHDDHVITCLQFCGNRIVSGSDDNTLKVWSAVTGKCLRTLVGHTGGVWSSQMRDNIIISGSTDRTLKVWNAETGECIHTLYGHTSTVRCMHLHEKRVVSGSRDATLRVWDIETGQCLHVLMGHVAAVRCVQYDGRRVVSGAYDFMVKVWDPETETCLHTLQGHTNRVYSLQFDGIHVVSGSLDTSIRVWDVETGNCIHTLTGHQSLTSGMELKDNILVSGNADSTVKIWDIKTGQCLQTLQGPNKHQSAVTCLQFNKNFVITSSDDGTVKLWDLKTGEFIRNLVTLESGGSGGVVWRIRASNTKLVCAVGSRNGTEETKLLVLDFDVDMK
# TEAD-YAP inh: TEAD-YAP interaction inhibition | HEK-TIYL cells, TEAD-Gal4/YAP UAS-luciferase luminescence | inhibition, % at 9.12 µM | 640,000 tested, 1.4% active | AID 1259422; in the data active = inhibition above about 32%;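 also: 0% = median of test compound wells and 100% = reference inhibitor wells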
# MITF inh: blocks human microphthalmia-associated transcription factor. AlphaScreen MITF homodimerization, bead proximity signal. O75030. inhibition, % at 2.6 µM. 650,000 tested, 0.91% active. AID 1259374; in the data active = inhibition above about 50%;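 also: 0% = vehicle wells with protein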
# An asterisk follows results filed as active; . = no result given; ! = not active in a repeat. In the library only some 3.5% were active in any assay of this set; here they are far more common.
SMILES,GPR151 activ,FBW7 act,TEAD-YAP inh,MITF inh
COc1ccc(NCC(=O)n2c(C)c(C)c3ccccc32)cc1,-0.9,0.2,52.5*,8.5
COc1cccc(C(=O)NCCNc2ccc(C(F)(F)F)cc2[N+](=O)[O-])c1,0.5,0.0,-1.8,7.1
O=C1N[C@H](CO)C(=O)N2C[C@@H](NCc3ccc(F)c(F)c3)C[C@@H]12,-1.0,0.0,-4.2,-5.7
COC(=O)C1=CN(C2CC2)C=C(C(=O)OC)C1c1cccc(O)c1,1.7,-0.2,9.9,-16.6
CC(=O)NC(c1ccc(N(C)C)cc1)c1ccc2cccnc2c1O (stereo unspecified),-0.6,-2.0,81.8*,58.6*
COc1c(C)cc(C(=O)C2CCCN(S(=O)(=O)c3cccs3)C2)cc1C (stereo unspecified),-0.2,0.1,51.7*,-3.7
CCCCCN1C(=O)C(=O)c2ccccc21,1.9,-0.1,-0.6,-3.4
C/C(=N/NC(=O)c1ccccn1)c1cccs1,-5.3,0.1,66.1*,-9.7
C=CCn1c(NCCc2ccccc2)nc2c1c(=O)n(C)c(=O)n2C,0.9,-0.1,36.8*,-17.9
CCc1cccc(CC)c1NC(=O)C1CC(=O)N(c2ccc(F)cc2)C1 (stereo unspecified),0.7,0.1,9.6,11.8
COc1ccc(OCC(=O)Nc2cc([N+](=O)[O-])ccc2O)cc1,-7.0,-0.2,89.6*,-1.1
Cc1c(NC(=O)c2ccc(C(C)(C)C)cc2)c(=O)n(-c2ccccc2)n1C,0.3,0.0,6.8,1.6
CCc1ncn(-c2ccc(Nc3nccc(-c4cccc(N5CCOCC5)c4)n3)cc2)n1,0.5,0.2,45.7*,10.0
C[C@H]1CC[C@H]2C(=O)O[C@H](CO)CN2[C@@H]1c1ccc(Br)cc1,-0.8,-0.2,.,5.0
O=C(CSc1ccc(C(=O)c2ccncc2)cc1[N+](=O)[O-])Nc1ccc2ccccc2c1,-1.1,0.0,-17.1,2.0
COc1cccc(CNc2ncc(-c3cccc(OC)c3)n2C)c1,3.0,-0.4,54.1*,36.3
Cc1[nH]n(-c2nc(-c3ccccc3)cs2)c(=O)c1C(c1ccccc1)C(C#N)C(N)=O (stereo unspecified),-0.4,-0.2,59.0*,-7.0
COc1ccc(S(=O)(=O)Oc2ccc(C=O)cc2OC)cc1,-0.7,0.1,47.1*,7.0
O=c1cc2oc3cc(O)c(O)cc3c(-c3ccccn3)c-2cc1O,-1.1,-1.6,5.1,86.1*
CCOC(=O)c1[nH]c2c(c1C)C(=O)CC(c1ccccc1)C2 (stereo unspecified),0.5,0.2,47.0*,-10.3
CC1CCN(C(=O)c2ccc3nc(N4C(=O)CCC4=O)sc3c2)CC1,-0.1,1.9*,-9.6,16.9
Cc1cccc(CN2CCN3C(=O)[C@@H](CO)NC(=O)[C@H]3C2)c1,1.0,0.3,8.2,8.8
O=C(COC(=O)c1ccccc1Br)NC(=O)NC1CCCC1,1.0,0.1,-4.4,25.2
COC(=O)c1ccc(S(=O)(=O)N2CCCc3ccccc32)cc1,1.7,0.2,62.5*,-12.0
COc1cc(OC)cc(C(=O)N2c3ccccc3N3C(c4c(C)c(C)cc(C)c4C)=NON23)c1,-0.1,0.1,5.1,10.9
SMILES,GPR151 activ,FBW7 act,TEAD-YAP inh,MITF inh
c1cc(-c2ccnc(Nc3ccc(-n4cnc(N5CCOCC5)n4)cc3)n2)cc(N2CCOCC2)c1,0.9,0.2,43.0*,-6.6
Cc1nnc(SCC(=O)N2CCC(c3noc4ccc(F)cc34)CC2)s1,0.8,-0.2,36.6*,-1.9
O=C1C(Cl)=C(Nc2cccc(O)c2)C(=O)N1c1ccccc1,0.2,0.2,11.6,21.2
O=C(NCc1cccnc1)c1cnc(N2CCN(c3ccccn3)CC2)c2ccccc12,0.5,0.2,38.7*,-7.6
O=C(COc1cccc(Cl)c1)Nc1ccccc1[N+](=O)[O-],1.6,0.0,32.2*,-3.7
CC(=O)c1ccc(NC(=O)C2CC=CCC2C(=O)OC(C)C(Cl)=C(Cl)Cl)cc1 (stereo unspecified),-1.7,-0.1,-0.2,-1.2
COc1ccc(CN2CCN(C(=O)c3ccc(F)cc3)CC2)c(OC)c1,-0.6,-0.2,-2.8,48.5
C=CCSc1nc2sc3c(c2c(=O)n1-c1ccc(OC)cc1)CC(C)(C)OC3,0.8,0.2,-6.5,9.8
CC1CCC(C(C)C)C(OC(=O)c2cc([N+](=O)[O-])ccc2Cl)C1 (stereo unspecified),3.5,5.5*,2.8,-5.4
COc1ccc(CNc2ccc3ncc(-c4ccccc4)n3n2)cc1,0.0,-0.1,27.2,2.2
Cc1nnc(SC(C)C(=O)Nc2ccc3nc(SCC(=O)N4CCc5ccccc54)sc3c2)s1 (stereo unspecified),-1.1,0.1,34.8*,-3.8
Cc1ccc(CNC(=O)CCNS(=O)(=O)c2ccc3[nH]c(=O)ccc3c2)cc1,0.4,0.1,-3.2,2.1
CC(=O)Nc1ccccc1OCC(=O)c1cc(C)n(CCc2ccc(F)cc2)c1C,2.1,0.0,60.6*,14.3
CC(=O)c1ccc(-c2ccc(/C=C(\C#N)C(N)=S)o2)cc1,0.3,-0.1,-0.3,-11.9
NC1=NC(=Nc2ccc(N3CCOCC3)cc2)c2ccccc21,-0.3,-0.4,47.8*,-12.1
COc1ccc(-c2cnc3ccc(NC4CCC(O)CC4)nn23)cn1 (stereo unspecified),1.9,0.0,35.9*,-13.0
Cc1ccc(-c2cnn3c(N4CCC[C@H]4CO)ccnc23)cc1,-2.0,-0.1,96.2*,-19.2
CC(C)c1ccc2oc(-c3cc(N)ccc3O)nc2c1,-3.6,-0.2,63.9*,11.0
COc1ccc(/C=C(/NC(=O)c2ccc(Br)cc2)C(=O)NCCCO)cc1,0.8,0.0,-11.4,32.2
CC1=NN(c2nc(-c3ccc(C)cc3)cs2)C(=O)C1C(c1ccccc1)C(C#N)C(N)=O (stereo unspecified),2.8,-0.1,75.3*,-16.2
N#Cc1c(-c2cccc([N+](=O)[O-])c2)c(C#N)c(=O)n(N)c1N,0.5,-0.3,7.0,-1.0
N=c1sccn1CC(=O)c1ccc2c(c1)OCCO2,-7.0,-0.1,34.8*,-13.1
Cc1noc(/C=C/C=C/c2ccccc2)c1[N+](=O)[O-],0.2,0.0,-0.9,34.1
CN(C)c1ccc(/C=C2/SC(N3CCC(Cc4ccccc4)CC3)=NC2=O)cc1,-0.1,0.2,-6.0,15.6
COc1ccccc1NC(=O)C1=C(C)NC2=C(C(=O)CC(C)(C)C2)C1c1cccc(O)c1 (stereo unspecified),-1.1,2.4*,0.9,10.5
SMILES,GPR151 activ,FBW7 act,TEAD-YAP inh,MITF inh
CCOC(=O)C1=C(Cc2ccc(OC)cc2)C(=O)c2ccccc2C1=O,-0.9,0.2,46.2*,11.8
COc1c(C)cc(C(=O)C2CCCN(S(=O)(=O)c3ccsc3)C2)cc1C (stereo unspecified),1.5,0.0,44.3*,3.0
COc1ccc(C(=O)NC2CC2)cc1OC1CCN(CCC(C)c2ccc(C)o2)CC1 (stereo unspecified),2.1,-0.1,-6.5,14.2
COc1cccc(Nc2nc(N3CCN(CCO)CC3)nc3c2cnn3C)c1,1.9,0.2,41.0*,9.9
O=C(N/N=C/c1ccc(F)cc1)c1cc2sccc2[nH]1,-0.7,0.1,48.9*,17.2
Cc1cc(C)n(CCc2nc3c4ccccc4nc(=S)n3[nH]2)n1,-0.2,0.1,49.0*,6.8
O=c1c2ccccc2ncn1Cc1ccccc1Cn1cnc2ccccc2c1=O,0.0,0.0,6.4,12.2
COC(=O)c1c(C)oc2ccc(NS(=O)(=O)c3ccc(C)cc3)cc12,0.8,0.0,56.2*,-0.6
Cn1nccc1Nc1ccc(-n2cc(CC(=O)NCc3ccccc3)c3ccccc32)nn1,1.7,0.0,8.6,7.9
Cc1ccc(N2C(=O)c3cc(N4CCN(c5ccccc5)CC4)c([N+](=O)[O-])cc3C2=O)cc1,0.8,0.0,13.0,12.0
